Columns and labels:
[1] = target: T1, Ephrin type-B receptor 2 (Homo sapiens) (UniProt P29323); conditions: at 1 µM
T1 sequence (whole entry): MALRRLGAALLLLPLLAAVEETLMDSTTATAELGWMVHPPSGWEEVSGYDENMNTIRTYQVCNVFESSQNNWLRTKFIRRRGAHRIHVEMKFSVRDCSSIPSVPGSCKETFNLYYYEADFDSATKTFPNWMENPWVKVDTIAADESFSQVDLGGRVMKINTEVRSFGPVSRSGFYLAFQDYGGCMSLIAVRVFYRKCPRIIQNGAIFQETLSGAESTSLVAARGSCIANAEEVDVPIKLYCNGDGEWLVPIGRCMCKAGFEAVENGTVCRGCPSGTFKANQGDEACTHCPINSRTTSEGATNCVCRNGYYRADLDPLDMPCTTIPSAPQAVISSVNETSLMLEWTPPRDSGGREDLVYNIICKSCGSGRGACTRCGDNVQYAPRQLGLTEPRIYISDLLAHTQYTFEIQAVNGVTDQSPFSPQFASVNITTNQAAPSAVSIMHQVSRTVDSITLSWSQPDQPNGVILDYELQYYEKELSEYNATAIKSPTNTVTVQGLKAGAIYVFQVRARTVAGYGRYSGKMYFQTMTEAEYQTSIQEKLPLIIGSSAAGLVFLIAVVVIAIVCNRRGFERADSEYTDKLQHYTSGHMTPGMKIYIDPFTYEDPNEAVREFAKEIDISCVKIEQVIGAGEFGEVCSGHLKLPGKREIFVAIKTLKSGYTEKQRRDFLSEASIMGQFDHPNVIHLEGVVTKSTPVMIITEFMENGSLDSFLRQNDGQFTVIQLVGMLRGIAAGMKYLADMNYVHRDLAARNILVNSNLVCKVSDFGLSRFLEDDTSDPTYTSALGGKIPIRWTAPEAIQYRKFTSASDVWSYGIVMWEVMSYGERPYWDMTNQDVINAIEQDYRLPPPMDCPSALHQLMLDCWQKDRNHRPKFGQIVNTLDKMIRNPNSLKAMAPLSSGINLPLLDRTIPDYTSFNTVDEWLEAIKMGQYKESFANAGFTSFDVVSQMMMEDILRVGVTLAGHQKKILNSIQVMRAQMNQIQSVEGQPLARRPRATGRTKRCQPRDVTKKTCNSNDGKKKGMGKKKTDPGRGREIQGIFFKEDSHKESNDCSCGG

[2] = target: T2, Ephrin type-B receptor 3 (Homo sapiens) (UniProt P54753); conditions: at 0.1 µM
T2 sequence (whole entry): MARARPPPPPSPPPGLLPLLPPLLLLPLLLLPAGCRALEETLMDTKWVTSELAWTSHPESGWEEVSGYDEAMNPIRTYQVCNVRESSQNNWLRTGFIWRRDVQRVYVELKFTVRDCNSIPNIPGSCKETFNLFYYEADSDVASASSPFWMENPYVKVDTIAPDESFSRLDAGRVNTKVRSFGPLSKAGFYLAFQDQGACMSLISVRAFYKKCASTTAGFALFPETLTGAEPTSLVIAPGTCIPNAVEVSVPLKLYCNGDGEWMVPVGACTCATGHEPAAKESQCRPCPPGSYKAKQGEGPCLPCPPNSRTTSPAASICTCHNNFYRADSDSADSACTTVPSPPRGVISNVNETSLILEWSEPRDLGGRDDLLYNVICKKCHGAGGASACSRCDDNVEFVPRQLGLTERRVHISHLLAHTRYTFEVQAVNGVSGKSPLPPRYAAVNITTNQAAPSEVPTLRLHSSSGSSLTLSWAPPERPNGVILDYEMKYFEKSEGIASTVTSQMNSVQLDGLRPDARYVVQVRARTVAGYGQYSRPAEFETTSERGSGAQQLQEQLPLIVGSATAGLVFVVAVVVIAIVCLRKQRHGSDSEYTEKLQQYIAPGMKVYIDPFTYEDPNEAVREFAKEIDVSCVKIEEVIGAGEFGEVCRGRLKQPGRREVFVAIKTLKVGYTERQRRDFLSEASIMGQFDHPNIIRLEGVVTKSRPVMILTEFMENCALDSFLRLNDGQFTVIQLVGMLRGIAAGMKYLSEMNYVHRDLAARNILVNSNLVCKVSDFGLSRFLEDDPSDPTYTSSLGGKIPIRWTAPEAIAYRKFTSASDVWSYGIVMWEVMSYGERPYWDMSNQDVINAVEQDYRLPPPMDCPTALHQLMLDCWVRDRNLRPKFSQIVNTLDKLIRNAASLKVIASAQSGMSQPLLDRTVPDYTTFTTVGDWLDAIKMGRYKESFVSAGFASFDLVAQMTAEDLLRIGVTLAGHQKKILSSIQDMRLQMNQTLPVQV

[3] = target: T2, Ephrin type-B receptor 3 (Homo sapiens); conditions: at 1 µM
[4] = target: T3, Ephrin type-B receptor 4 (Homo sapiens) (UniProt P54760); conditions: at 0.1 µM
T3 sequence (whole entry): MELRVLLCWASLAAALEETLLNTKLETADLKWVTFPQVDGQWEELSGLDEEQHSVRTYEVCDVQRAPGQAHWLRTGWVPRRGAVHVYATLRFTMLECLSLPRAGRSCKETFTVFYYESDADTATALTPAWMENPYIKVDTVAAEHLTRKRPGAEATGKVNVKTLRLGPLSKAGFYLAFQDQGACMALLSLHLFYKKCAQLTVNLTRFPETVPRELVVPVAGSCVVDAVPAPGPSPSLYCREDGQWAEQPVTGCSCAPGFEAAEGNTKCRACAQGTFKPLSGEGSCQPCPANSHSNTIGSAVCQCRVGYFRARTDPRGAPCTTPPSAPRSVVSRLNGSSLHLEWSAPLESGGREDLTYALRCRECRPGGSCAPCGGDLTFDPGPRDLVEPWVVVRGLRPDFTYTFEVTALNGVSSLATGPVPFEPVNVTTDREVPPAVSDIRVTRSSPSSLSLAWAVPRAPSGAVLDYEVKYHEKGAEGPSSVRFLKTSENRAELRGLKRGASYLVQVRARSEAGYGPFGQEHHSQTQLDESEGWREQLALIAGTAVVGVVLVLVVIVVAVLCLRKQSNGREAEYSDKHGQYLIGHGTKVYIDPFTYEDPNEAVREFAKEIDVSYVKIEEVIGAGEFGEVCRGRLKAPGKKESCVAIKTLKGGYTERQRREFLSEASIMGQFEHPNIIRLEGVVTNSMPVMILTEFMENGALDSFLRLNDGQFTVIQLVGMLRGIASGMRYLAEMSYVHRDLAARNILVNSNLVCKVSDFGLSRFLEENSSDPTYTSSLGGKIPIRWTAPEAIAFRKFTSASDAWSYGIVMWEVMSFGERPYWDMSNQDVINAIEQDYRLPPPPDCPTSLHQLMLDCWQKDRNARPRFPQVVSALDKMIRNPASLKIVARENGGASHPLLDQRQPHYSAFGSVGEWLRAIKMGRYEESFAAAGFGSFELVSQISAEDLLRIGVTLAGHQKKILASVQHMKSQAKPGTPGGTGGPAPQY

[5] = target: T3, Ephrin type-B receptor 4 (Homo sapiens); conditions: at 1 µM
[6] = target: Receptor tyrosine-protein kinase erbB-2 (Homo sapiens) (UniProt P04626); conditions: at 0.1 µM
[7] = target: Receptor tyrosine-protein kinase erbB-2 (Homo sapiens) (UniProt P04626); conditions: at 1 µM
[8] = target: Receptor tyrosine-protein kinase erbB-4 (Homo sapiens) (UniProt Q15303); conditions: at 0.1 µM
[9] = target: Receptor tyrosine-protein kinase erbB-4 (Homo sapiens) (UniProt Q15303); conditions: at 1 µM
[10] = target: Tyrosine-protein kinase Fer (Homo sapiens) (UniProt P16591); conditions: at 0.1 µM
Chain of Tyrosine-protein kinase Fer (Homo sapiens) (P16591 whole entry, looked up): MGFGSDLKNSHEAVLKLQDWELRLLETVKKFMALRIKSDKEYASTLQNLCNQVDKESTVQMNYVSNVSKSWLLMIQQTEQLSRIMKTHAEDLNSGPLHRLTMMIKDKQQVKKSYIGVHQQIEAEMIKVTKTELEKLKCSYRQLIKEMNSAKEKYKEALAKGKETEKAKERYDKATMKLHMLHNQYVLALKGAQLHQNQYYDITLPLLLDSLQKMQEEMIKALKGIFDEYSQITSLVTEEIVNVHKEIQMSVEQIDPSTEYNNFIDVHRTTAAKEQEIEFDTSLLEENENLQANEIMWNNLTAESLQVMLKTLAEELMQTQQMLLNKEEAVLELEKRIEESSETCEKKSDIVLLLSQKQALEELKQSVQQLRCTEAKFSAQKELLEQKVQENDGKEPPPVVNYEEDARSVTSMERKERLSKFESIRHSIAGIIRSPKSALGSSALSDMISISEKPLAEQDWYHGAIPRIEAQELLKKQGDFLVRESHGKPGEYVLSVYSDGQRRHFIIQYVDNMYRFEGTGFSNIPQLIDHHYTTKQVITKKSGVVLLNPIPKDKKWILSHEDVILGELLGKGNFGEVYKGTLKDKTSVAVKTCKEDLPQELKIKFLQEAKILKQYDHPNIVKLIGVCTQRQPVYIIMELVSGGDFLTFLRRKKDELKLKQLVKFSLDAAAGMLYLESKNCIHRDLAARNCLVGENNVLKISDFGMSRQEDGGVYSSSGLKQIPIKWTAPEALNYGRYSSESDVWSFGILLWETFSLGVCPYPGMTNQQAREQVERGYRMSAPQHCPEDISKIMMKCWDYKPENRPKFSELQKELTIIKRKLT

[11] = target: Tyrosine-protein kinase Fer (Homo sapiens) (UniProt P16591); conditions: at 1 µM
[12] = target: Tyrosine-protein kinase Fes/Fps (Homo sapiens) (UniProt P07332); conditions: at 0.1 µM
Chain of Tyrosine-protein kinase Fes/Fps (Homo sapiens) (P07332 whole entry): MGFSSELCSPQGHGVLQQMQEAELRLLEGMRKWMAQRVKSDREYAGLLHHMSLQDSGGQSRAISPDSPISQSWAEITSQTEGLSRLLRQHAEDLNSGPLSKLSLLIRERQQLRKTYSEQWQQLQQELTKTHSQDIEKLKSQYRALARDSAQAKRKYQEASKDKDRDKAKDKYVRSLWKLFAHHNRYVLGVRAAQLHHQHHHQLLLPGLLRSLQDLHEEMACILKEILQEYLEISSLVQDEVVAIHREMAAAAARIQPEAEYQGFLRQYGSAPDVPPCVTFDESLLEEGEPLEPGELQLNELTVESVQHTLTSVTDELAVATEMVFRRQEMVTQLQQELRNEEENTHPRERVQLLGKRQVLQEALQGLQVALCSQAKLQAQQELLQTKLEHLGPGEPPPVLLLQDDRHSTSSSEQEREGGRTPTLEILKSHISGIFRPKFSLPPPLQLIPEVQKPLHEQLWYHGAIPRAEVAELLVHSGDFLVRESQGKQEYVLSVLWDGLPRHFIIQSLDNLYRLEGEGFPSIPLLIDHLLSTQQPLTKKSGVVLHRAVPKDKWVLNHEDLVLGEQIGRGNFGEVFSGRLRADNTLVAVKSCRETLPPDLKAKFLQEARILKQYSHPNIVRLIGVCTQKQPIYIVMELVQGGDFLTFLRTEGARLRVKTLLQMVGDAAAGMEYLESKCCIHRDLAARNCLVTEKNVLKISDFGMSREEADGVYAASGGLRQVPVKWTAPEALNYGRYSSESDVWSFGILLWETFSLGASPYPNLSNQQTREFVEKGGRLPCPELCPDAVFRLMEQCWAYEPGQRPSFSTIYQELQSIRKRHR

[13] = target: Tyrosine-protein kinase Fes/Fps (Homo sapiens) (UniProt P07332); conditions: at 1 µM
[14] = target: Fibroblast growth factor receptor 1 (Homo sapiens) (UniProt P11362); conditions: at 0.1 µM
Chain of Fibroblast growth factor receptor 1 (Homo sapiens) (P11362 22-822 limits assumed): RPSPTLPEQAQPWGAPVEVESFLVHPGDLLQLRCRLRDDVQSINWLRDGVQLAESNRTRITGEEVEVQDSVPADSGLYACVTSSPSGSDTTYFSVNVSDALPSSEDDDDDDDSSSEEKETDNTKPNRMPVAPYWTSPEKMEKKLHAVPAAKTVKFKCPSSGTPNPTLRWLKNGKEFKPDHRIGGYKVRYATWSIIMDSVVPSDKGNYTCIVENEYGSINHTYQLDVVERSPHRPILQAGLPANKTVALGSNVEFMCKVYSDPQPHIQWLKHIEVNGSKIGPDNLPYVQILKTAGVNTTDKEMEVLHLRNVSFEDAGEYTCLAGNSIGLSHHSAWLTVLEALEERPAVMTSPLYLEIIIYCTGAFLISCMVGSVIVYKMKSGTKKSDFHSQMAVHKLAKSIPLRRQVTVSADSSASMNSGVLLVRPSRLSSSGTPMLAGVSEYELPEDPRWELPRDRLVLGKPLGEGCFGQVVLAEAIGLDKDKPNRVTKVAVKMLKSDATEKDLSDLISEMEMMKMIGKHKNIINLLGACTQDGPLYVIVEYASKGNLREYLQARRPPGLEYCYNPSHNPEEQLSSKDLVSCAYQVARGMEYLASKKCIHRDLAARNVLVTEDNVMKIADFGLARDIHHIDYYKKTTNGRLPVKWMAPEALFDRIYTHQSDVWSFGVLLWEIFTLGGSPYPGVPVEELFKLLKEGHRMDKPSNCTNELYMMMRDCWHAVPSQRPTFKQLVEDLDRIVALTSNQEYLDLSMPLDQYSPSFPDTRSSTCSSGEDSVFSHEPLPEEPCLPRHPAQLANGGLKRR

[15] = target: Fibroblast growth factor receptor 1 (Homo sapiens) (UniProt P11362); conditions: at 1 µM
[16] = target: Fibroblast growth factor receptor 2 (Homo sapiens) (UniProt P21802); conditions: at 0.1 µM
Chain of Fibroblast growth factor receptor 2 (Homo sapiens) (P21802 22-821 limits assumed): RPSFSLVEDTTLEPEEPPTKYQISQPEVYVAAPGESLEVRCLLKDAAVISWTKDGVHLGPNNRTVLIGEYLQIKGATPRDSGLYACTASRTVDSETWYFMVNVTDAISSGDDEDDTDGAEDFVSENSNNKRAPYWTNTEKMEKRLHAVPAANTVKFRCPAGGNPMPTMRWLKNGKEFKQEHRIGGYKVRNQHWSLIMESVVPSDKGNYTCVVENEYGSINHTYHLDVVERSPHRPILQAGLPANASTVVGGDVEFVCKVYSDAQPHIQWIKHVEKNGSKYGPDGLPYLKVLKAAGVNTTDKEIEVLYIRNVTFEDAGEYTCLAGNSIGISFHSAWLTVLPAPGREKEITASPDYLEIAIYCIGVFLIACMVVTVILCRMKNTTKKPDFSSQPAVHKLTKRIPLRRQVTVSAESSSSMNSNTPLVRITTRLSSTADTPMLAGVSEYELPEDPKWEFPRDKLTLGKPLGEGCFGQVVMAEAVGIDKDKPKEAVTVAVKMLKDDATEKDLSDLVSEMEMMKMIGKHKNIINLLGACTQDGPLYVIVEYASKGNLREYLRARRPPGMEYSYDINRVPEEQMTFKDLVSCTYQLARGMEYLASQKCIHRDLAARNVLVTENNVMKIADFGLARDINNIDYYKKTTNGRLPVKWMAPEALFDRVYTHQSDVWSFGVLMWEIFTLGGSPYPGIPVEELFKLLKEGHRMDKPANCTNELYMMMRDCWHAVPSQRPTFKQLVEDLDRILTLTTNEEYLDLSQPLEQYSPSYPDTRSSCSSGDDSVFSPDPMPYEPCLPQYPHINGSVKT

[17] = target: Fibroblast growth factor receptor 2 (Homo sapiens) (UniProt P21802); conditions: at 1 µM
[18] = target: Fibroblast growth factor receptor 3 (Homo sapiens) (UniProt P22607); conditions: at 0.1 µM
Chain of Fibroblast growth factor receptor 3 (Homo sapiens) (P22607 23-806 limits assumed): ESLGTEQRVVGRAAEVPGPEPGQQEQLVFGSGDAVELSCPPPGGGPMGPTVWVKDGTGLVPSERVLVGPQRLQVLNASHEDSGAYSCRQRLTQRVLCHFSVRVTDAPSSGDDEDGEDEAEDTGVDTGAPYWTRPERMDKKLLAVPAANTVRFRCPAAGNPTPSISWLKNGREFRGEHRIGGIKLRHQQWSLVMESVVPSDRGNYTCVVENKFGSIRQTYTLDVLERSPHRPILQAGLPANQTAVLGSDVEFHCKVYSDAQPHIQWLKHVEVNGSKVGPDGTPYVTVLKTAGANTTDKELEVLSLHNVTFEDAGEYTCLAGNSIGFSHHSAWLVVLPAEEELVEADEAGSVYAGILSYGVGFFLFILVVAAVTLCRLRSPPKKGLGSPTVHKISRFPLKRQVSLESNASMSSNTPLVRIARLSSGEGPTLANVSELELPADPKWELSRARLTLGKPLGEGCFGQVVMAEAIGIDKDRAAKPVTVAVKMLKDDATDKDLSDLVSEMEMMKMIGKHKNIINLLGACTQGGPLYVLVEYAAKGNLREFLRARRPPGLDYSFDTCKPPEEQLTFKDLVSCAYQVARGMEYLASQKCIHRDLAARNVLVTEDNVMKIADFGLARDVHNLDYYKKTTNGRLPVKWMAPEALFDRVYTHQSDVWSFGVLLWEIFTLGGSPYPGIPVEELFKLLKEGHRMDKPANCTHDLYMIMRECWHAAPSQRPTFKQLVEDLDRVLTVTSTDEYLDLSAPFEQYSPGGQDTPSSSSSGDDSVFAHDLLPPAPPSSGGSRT

[19] = target: Fibroblast growth factor receptor 3 (Homo sapiens) (UniProt P22607); conditions: at 1 µM
[20] = target: Fibroblast growth factor receptor 4 (Homo sapiens) (UniProt P22455); conditions: at 0.1 µM;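 note: values are mean percent inhibition of FGFR4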
Chain of Fibroblast growth factor receptor 4 (Homo sapiens) (P22455 22-802 limits assumed): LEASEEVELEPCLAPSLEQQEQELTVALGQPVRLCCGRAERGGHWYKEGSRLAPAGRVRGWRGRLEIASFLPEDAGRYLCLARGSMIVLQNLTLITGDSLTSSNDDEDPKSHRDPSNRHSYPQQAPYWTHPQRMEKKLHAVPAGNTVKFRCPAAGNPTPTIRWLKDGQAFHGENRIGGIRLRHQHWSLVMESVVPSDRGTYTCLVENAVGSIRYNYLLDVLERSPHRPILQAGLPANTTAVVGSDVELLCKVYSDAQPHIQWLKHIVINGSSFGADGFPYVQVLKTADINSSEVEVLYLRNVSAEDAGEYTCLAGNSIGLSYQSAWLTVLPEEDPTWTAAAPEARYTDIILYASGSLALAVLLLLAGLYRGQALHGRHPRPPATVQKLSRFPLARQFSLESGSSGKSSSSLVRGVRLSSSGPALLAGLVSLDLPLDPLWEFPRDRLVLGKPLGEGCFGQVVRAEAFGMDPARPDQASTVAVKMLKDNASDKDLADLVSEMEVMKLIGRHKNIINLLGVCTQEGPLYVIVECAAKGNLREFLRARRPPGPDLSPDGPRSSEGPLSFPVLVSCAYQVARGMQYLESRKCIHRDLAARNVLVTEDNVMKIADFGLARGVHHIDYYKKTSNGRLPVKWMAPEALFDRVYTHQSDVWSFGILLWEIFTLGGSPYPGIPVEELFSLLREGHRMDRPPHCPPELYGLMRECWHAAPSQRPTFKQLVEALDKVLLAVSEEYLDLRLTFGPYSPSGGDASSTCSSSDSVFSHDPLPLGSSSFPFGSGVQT

Structure (SMILES) | inhibition [1] | inhibition [2] | inhibition [3] | inhibition [4] | inhibition [5] | inhibition [6] | inhibition [7] | inhibition [8] | inhibition [9] | inhibition [10] | inhibition [11] | inhibition [12] | inhibition [13] | inhibition [14] | inhibition [15] | inhibition [16] | inhibition [17] | inhibition [18] | inhibition [19] | inhibition [20]
Fc1ccc(-c2ncn(C3CCNCC3)c2-c2ccnc(Oc3ccc(Oc4ccccc4)cc3)n2)cc1 | 7.3% | 4.75% | 2.76% | 2.74% | 2.19% | 3.95% | 2.11% | 6.47% | 9.01% | 1.51% | 5.54% | 3.48% | 4.42% | 6.98% | 2.81% | 6.96% | 5.56% | 7.61% | 5.27% | -7.37%
FC(F)(F)c1cccc(Nc2nccc(-c3cnn4nc(-c5ccccc5)ccc34)n2)c1 | 6.85% | 5.37% | 2.32% | -0.91% | 0.74% | 2.98% | 2.21% | 7% | 8.48% | -2.66% | 4.03% | 1.27% | 2.38% | -1.25% | -0.07% | 1.56% | 3.34% | 1.31% | 2.97% | -0.29%
COc1ccc(-c2ccc3c(NC(=O)C4CC4)n[nH]c3n2)cc1 | 5.25% | 3.22% | 2.79% | 1.54% | -0.15% | 2.9% | 3.27% | 4.2% | 3.94% | 2% | 3.63% | 0.69% | 0.62% | -1.21% | 0.21% | 0.09% | 0.42% | 1.8% | 0.95% | -0.34%
O=C(NCC1CC1)c1ccc(-c2cccc(C(=O)NC3CC3)c2)cc1 | 11.8% | 3.55% | 2.98% | 1.37% | 1.03% | -0.54% | 1.1% | 16.7% | 6.05% | 0.26% | -1.83% | 1.39% | 1.59% | 2.86% | 8.03% | 3.33% | 10.1% | 4.92% | 9.43% | -0.02%
CN(C)c1ccc2c(c1)/C(=C/Nc1ccc(S(N)(=O)=O)cc1)C(=O)N2 | 5.77% | 4.11% | 1.83% | 2.11% | 3.08% | 0.32% | 3.44% | 4.88% | 7.65% | 2.36% | 8.18% | 0.6% | 0.4% | 3.54% | 15.3% | 5.56% | 31.6% | 7.1% | 29.6% | 1.99%
N#Cc1ccc(Oc2nccc(-c3c(-c4ccc(F)cc4)ncn3C3CCNCC3)n2)cc1 | 10.3% | 5.17% | 5.31% | -0.34% | 2.48% | 4.34% | 2.33% | 9.54% | 11.9% | 3.43% | 4.07% | 4.54% | 4.03% | -0.69% | 5.45% | 3.13% | 6.84% | 3.14% | 5.22% | 0.73%
O=C(Nc1n[nH]c2cc(-c3cc(F)ccc3F)ccc12)C1CC1 | 8.75% | 8.17% | 2.98% | 2.32% | 4.67% | 3.32% | 1.51% | 8.07% | 8.44% | 2.98% | 3.05% | 2.89% | 3.45% | 0.53% | 1.69% | 1.35% | 6.04% | 3.51% | 2.02% | -1.89%
O=C1Nc2ccc(I)cc2C1=Cc1cc(Br)c(O)c(Br)c1 | 6.84% | 0.93% | 5.23% | 5.1% | 4.33% | 3.38% | 2.46% | 5.63% | 10.5% | -1.96% | 4.37% | 3.93% | 4.1% | 5.92% | 2.51% | 8.24% | 7.14% | 6.43% | 5.73% | 5.1%
CCc1nccc2c1nc(-c1nonc1N)n2CC | -7.41% | 2.73% | -3.8% | 1.19% | 1.5% | -0.18% | -3.91% | 8.55% | 9.58% | 5.29% | 7.31% | 0.14% | 1.26% | -0.52% | -4.23% | -1.59% | 3.19% | -0.24% | 2.1% | -1.31%
c1ccc(-c2n[nH]cc2-c2ccnc(-c3ccc(OCCN4CCOCC4)cc3)c2)nc1 | 5.59% | -5.09% | -7.2% | -1.67% | 0.63% | -3.69% | -4.37% | 3.65% | 2.65% | 7.06% | 5.42% | 0.55% | 0.54% | 3.52% | 5.55% | 4.12% | 7.12% | 3.61% | 5.31% | 4.68%
COC(=O)Nc1nc2ccc(Sc3ccc(NC(=O)Nc4cc(C(F)(F)F)ccc4F)cc3)cc2[nH]1 | 79.9% | 3.25% | 11.3% | 6.3% | 57.2% | 0.24% | 1.41% | 1.95% |  | 1.93% | 1.11% | 0.33% | -0.58% | -1.07% | -3.15% | 0.25% | 4% | 2.1% | 2.77% | 3.12%
COc1ccc2cc(-c3c(-c4ccncc4)nc(-c4ccc(S(C)(=O)=O)cc4C)n3C)ccc2c1 | 12.5% | 7.13% | 10.9% | 4.32% | 14.2% | 5.67% | 8.01% | 15% | 44.4% | 3.19% | 6.59% | 3.14% | 3.35% | 2.35% | 6.54% | 3.92% | 6.16% | 4.02% | 6.07% | -7.02%
CCS(=O)(=O)c1ccc(OC)c(Nc2ncc(-c3cccc(-c4ccccc4F)c3)o2)c1 | 11.9% | 2.15% | 0.93% | 0.78% | 8.8% | -0.34% | 2.22% | 5.89% | 15.2% | 0.83% | 2.29% | -0.07% | 0.23% | 6.92% | 40% | 29.3% | 60.6% | 29.3% | 65.5% | 3.01%

— ChEMBL document CHEMBL1961873, “Compounds: GSK PKIS; Assays: Nanosyn kinase panel” (2012)
